Screening data: PubChem BioAssay, National Center for Advancing Translational Sciences (NCATS)
Hits are enriched below; roughly 5.5% of the tested compounds scored in any of these assays.
Gal4-VP16 FLuc – Gal4-VP16 reporter inhibition counter-screen | Drosophila S2 Gal4-VP16 UAS-luciferase, luminescence, 20 h | Potency, µM (series often up to 53.6 µM), inactives show at the highest dose activity, negative = inhibition, usual class: inhibitors | 310,000 compounds, 3.5% hits;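 further: Gal4-VP16 expression switched on by copper sulfate through the metallothionein promoter; potency means the concentration at half of the fitted maximal effect; on the % scale 0 is the no-effect control and ±100 the full control effect; nearly all actives have a fitted effect of over 50% in size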
CtBP-E1A inh – inhibitors of CtBP/E1A interaction; AlphaScreen GST-E1A/His-CtBP binding, 1536-well; active compounds read low; activity change, % (no concentration beside the values); 340,000 compounds, 0.49% hits; in the data active means activity change below about -65%; inconclusive means mostly about -30% to -63%; further: on the % scale 0 is the no-effect control and ±100 the full control effect
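In 5 uL wells, 23 nL compound meets equimolar GST-E1A and His-CtBP (5X stock 125 nM each) for 2 h, 37 °C. Beads (5X, 50 ug/mL) then 1 h, 37 °C, dark.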
MBNL1-CUG inh – inhibitors of human MBNL1 binding to CUG repeat RNA; TR-FRET MBNL1-His/biotin-(CUG)12 binding, 665/545 ratio; Potency, µM (series often up to 57.5 µM), for inactives: top-dose activity change, negative = inhibition, usual class: inhibitors; 280,000 compounds, 0.036% hits; AID 2675; active means well fitted inhibition curve with a large enough effect in the signal ratio, with a control signal flat, not every such curve was filed as active; inconclusive means small, poorly fitted or top-dose-only effect, or effect the other way, or a change in a side signal; inactive means no such curve, though single readings can be large or run the other way; the % refers to the signal ratio; further: potency means the concentration at half of the fitted maximal effect; on the % scale 0 is the no-effect control and ±100 the full control effect
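Inhibition of protein-RNA binding appears as loss of TR-FRET between terbium anti-His antibody on MBNL1-His and streptavidin-XL665 on biotin-(CUG)12. Activity is normalized to buffer-only and uninhibited-complex controls.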
CBFb-RUNX1 inh – CBF-beta/RUNX1 interaction disruption | Q01196+Q13951 | AlphaScreen CBFb-His/RUNX1-biotin binding, biochemical | Potency, µM (titrated, usually from 59.8 µM), for inactives: at the top dose activity, negative = inhibition, actives largely listed as inhibitors | 230,000 tested, under 10 active | AID 1477; further: % of control where 0% means no effect
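Interaction loss through any mechanism counts as activity. Pre-formed complex of His-CBF-beta and biotin-RUNX1 (30 nM apiece) is incubated with compound 15 min, then with 50 ng nickel and 50 ng streptavidin beads for 90 min before AlphaScreen detection.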
RORg inh – blocks mouse ROR gamma transcriptional activity; P51450; Drosophila S2 Gal4-RORgamma UAS-luciferase reporter, 20 h; Potency, µM (doses to about 53.6 µM), for the others: top-dose activity change, negative = inhibition, most hits filed as inhibitors; 310,000 compounds, 5.4% hits; further: potency means the concentration at half of the fitted maximal effect; on the % scale 0 is the no-effect control and ±100 the full control effect; nearly all actives have a fitted effect of over 60% in size
Target sequence (P51450 whole entry, looked up, the tested form may be a part): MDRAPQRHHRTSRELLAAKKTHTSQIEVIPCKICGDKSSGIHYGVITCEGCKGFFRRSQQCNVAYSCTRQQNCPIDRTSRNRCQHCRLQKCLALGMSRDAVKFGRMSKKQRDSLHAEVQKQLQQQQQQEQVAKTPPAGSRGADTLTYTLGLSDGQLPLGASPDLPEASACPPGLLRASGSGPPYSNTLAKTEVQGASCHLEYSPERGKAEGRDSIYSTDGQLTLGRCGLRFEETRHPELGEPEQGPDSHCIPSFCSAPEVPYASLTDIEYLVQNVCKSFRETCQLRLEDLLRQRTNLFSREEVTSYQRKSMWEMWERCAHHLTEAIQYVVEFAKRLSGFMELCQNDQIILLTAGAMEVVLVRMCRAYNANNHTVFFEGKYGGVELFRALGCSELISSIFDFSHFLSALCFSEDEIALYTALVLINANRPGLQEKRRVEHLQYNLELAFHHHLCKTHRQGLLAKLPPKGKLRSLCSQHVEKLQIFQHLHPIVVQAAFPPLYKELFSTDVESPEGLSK
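ROR gamma transcriptional activity was tracked as Gal4-UAS luciferase output in stably transfected Drosophila Schneider cells, with compound added 1 hr before 700 uM copper sulfate induction and a 20 hr ambient-temperature incubation.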
Six1-Eya2 inh – blocks human Six1 binding to Eya2; activity change, % (test concentration not listed); 360,000 compounds, 0.56% hits; AlphaScreen GST-Six1/His-Eya2 binding, biochemical; active compounds read low; Q15475+O00167; AID 651725; in the data active means activity change below about -65%; inconclusive means mostly about -30% to -63%; further: on the % scale 0 is the no-effect control and ±100 the full control effect
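Compounds are tested against tagged Six1 and Eya2 proteins bridged by glutathione donor and nickel acceptor beads; after a one-hour incubation at 37 °C without light, AlphaScreen emission is recorded.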
Numbers without * were called inactive; [ ] = remark or other dose. Unless noted, the call rests on the fitted dose curve; in most records, active means well fitted curve in the direction sought with a large enough effect; inconclusive means small, poorly fitted or top-dose-only effect, or another doubt; inactive means no such curve, though single readings can be large; an effect the other way counts as inactive or inconclusive.

Results for Cc1cccc(NNC(=S)Nc2c(C)cccc2C)c1 ?
Gal4-VP16 FLuc: 3.16µM*; CtBP-E1A inh: -4.8; MBNL1-CUG inh: -6.4%; RORg inh: 3.98µM*; Six1-Eya2 inh: -11.3

Results for Cn1cccc1/C=N/NC(=O)Cc1cccc2ccccc12 ?
Gal4-VP16 FLuc: 14.1µM*; CtBP-E1A inh: 1.9; MBNL1-CUG inh: 11.4%; CBFb-RUNX1 inh: -13.7%; RORg inh: inconclusive; Six1-Eya2 inh: -1.9

Results for CN(CC(=O)Nc1ccccc1C(F)(F)F)C(=O)CSc1nnc(N)s1 ?
CtBP-E1A inh: 0.0; Six1-Eya2 inh: 6.1

How did Cc1cc(/C=C\c2ccc3cc(N(C)C)ccc3[n+]2C)c(C)n1-c1ccccc1 do in these assays?
Gal4-VP16 FLuc: 2.82µM*; CtBP-E1A inh: -10.1; CBFb-RUNX1 inh: -23.5%[21.7 µM]; RORg inh: 27.4%[2.98 µM]; Six1-Eya2 inh: -13.2

What do the screens show for `CC(=O)c1ccc(N2CCN(C(=O)CNS(=O)(=O)c3ccc4c(c3)OCCCO4)CC2)c(F)c1`?
CtBP-E1A inh: -20.1; Six1-Eya2 inh: 9.5

What do the screens show for `Cc1ccc(/C=N/NC(=O)c2ccc(Br)o2)s1`?
Gal4-VP16 FLuc: 10µM*; CtBP-E1A inh: -3.1; CBFb-RUNX1 inh: 5.8%; RORg inh: 8.91µM*; Six1-Eya2 inh: -0.4

Results for O=C(c1c(F)cccc1Cl)N(Cc1ccco1)C1CCS(=O)(=O)C1 (stereo unspecified) ?
CtBP-E1A inh: 3.1; Six1-Eya2 inh: 8.6

How did CC(C)C(=O)Nc1ncc(Cc2ccccc2Cl)s1 do in these assays?
Gal4-VP16 FLuc: 5.4%; CtBP-E1A inh: -1.0; MBNL1-CUG inh: -9.7%; CBFb-RUNX1 inh: -0.4%; RORg inh: inconclusive; Six1-Eya2 inh: 0.2

Results for CC(C)OCCCNC(=O)c1ccc2c(=O)n(Cc3ccc4c(c3)OCO4)c(=S)[nH]c2c1 ?
Gal4-VP16 FLuc: 1.8%; CtBP-E1A inh: 8.3; MBNL1-CUG inh: -5.7%; CBFb-RUNX1 inh: inconclusive; RORg inh: 3.4%; Six1-Eya2 inh: -2.6

How did CN1C(=O)NC(c2ccc(C(F)(F)F)cc2)C2=C1CC(C)(C)CC2=O (stereo unspecified) do in these assays?
Gal4-VP16 FLuc: 1.3%; MBNL1-CUG inh: -9.4%; RORg inh: 7.5%; Six1-Eya2 inh: 7.2

What do the screens show for `Cc1ccc(C(C)NC(=O)C2CCCC2)c(C)c1` (stereo unspecified)?
Gal4-VP16 FLuc: -9.8%; CtBP-E1A inh: 7.7; MBNL1-CUG inh: 3.4%; RORg inh: 7.5%; Six1-Eya2 inh: 0.5

Results for Cc1nc2ccc(Br)cn2c1NC(C)(C)C ?
Gal4-VP16 FLuc: inconclusive; CtBP-E1A inh: 0.9; MBNL1-CUG inh: -7.5%; CBFb-RUNX1 inh: -6.9%; RORg inh: 14.1µM*; Six1-Eya2 inh: -2.2

How did COc1cccc(CNC(=O)C(=O)NCC2CCCN2S(=O)(=O)c2cc(C)ccc2C)c1 (stereo unspecified) do in these assays?
CtBP-E1A inh: -7.0; Six1-Eya2 inh: -1.2

How did CN1CCN(C(=S)Nc2ccc(Cl)cc2Cl)CC1 do in these assays?
Gal4-VP16 FLuc: 14.5%; CtBP-E1A inh: -0.4; MBNL1-CUG inh: -2.7%; CBFb-RUNX1 inh: -0.3%; RORg inh: -24.2%; Six1-Eya2 inh: 7.9

How did NC(=O)c1c(NC(=O)c2ccccc2F)sc2c1CCCC2 do in these assays?
Gal4-VP16 FLuc: 24.9%; CtBP-E1A inh: -24.9; MBNL1-CUG inh: 22.3%; RORg inh: inconclusive; Six1-Eya2 inh: -23.9

How did O=C(c1csnn1)N1CCC2(CC1)CCN(c1ccccc1)CC2 do in these assays?
Gal4-VP16 FLuc: 2.5%; RORg inh: 9.8%
